Results: PubChem BioAssay (NCATS)
Inconclusive results are not listed. A call without a number means that no potency is given here. A number with no mark means an inactive call. Calls of active or inactive are those of the source. Calls come from the whole dose curve; as a rule, active = well fitted curve in the direction sought with a large enough effect; inconclusive = small, poorly fitted or top-dose-only effect, or another doubt; inactive = no such curve, though single readings can be large; an effect the other way counts as inactive or inconclusive.

How the values were obtained:
[1] = UWB1.289 Cancer Cell Toxicity qHTS against the NCATS CANVASS Library (AID 1347347); note: nearly all actives have a fitted effect of over 60% in size
Summary of the method: (§1)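 Per well, 1000 cells; exposure 72 h with compound at 11 final concentrations; readout CellTiter-Glo luminescence.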

[2] = Panc-1005 Cancer Cell Toxicity qHTS against the NCATS CANVASS Library (AID 1347349); note: nearly all actives have a fitted effect of over 60% in size
Summary of the method: as §1

[3] = G06 Cancer Cell Toxicity qHTS against the NCATS CANVASS Library (AID 1347368); note: nearly all actives have a fitted effect of over 60% in size
Summary of the method: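 Cells were plated at 500 per well, then compounds were added over an 11-point range. After 72 hr at 37C, CellTiterGlo was added and luminescence measured as ATP content.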

[4] = UWB1.289-WTBRCA1 Cancer Cell Toxicity qHTS against the NCATS CANVASS Library (AID 1347354)
Summary of the method: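 First, 1000 cells go into each well and rest for 4 hours. Next, an 11-point dilution range is pinned in. Plates then incubate 72 hours before CellTiter-Glo addition and luminescence reading.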
Potency is the fitted concentration of half-maximal effect.

Compound	Potency [1]	Potency [2]	Potency [3]	Potency [4]
CO[C@@]12c3c(C)cc(O)c4c(=O)occ(c34)C(=O)[C@@H]1[C@]13COC(=O)c4c(O)cc(C)c(c41)C(=O)[C@H]2[C@@H]3OC(C)=O	5940 nM (active)	inactive	inactive	
C=C[C@]12C=CCN3CC[C@@]4(c5ccccc5NC(=O)[C@@H]4C1)[C@@H]32	inactive	inactive		inactive
C[C@]12CCC3[C@@H](CC[C@@H]4C[C@@H](O)CC[C@]34CO)[C@@]1(O)CC[C@@H]2C1=CC(=O)OC1 (stereo partly drawn)	1180 nM (active)		1870 nM (active)	
O[C@H]1C=C[C@@]23CCN(Cc4cc5c(cc42)OCO5)[C@@H]3C1	11800 nM (active)	inactive	inactive	
C/C=C1/CN2CC[C@@]34c5ccccc5N(C)[C@@H]3[C@@H]2C[C@@H]1[C@H]4C(=O)OC			inactive	inactive
C/C(=C\[C@H](C)C(=O)C[C@H](O)CC1CC(=O)NC(=O)C1)[C@@H]1OC(=O)/C=C/CC/C=C/C=C/[C@@H]1C	118 nM (active)	66.8 nM (active)	52.6 nM (active)	
C[C@]12CC(O)C3[C@@H](CCC4C[C@@H](O)CC[C@@]43CO)[C@@]1(O)CC[C@@H]2C1=CC(=O)OC1 (stereo partly drawn)	13300 nM (active)		13200 nM (active)	
CO[C@H]([C@@H](C)[C@H]1O[C@]1(C)C[C@H](C)/C=C/C=C(\C)[C@H]1O[C@@H](CC(=O)O)CC[C@@H]1C)[C@@H](C)O	18.8 nM (active)	37.5 nM (active)	29.6 nM (active)	
CCCC[C@@H](C)/C=C1/CN2CCC[C@H]2[C@@](C)(O)[C@@H]1O		inactive	inactive	inactive
CO[C@@H](/C=C/CC/C=C/C(=O)O)[C@@H](O)[C@H](C)/C=C(\C)[C@H](O)[C@H](C)C(=O)CCCC1CC(=O)NC(=O)C1	inactive	inactive	inactive	inactive
C=C(C)[C@H]1C(=O)c2c3c(cc4c5c(n1c24)[C@@]1(C)[C@@H](CC[C@H]2[C@](C)(/C=C/C=C(\C)C(=O)O)[C@@H](O)CC[C@@]21C)C5)C1=CC(C)(C)OC(C)(C)[C@H]1[C@@H]3O	11800 nM (active)	8410 nM (active)		18800 nM (active)
CC[C@H]1CN2CCc3c([nH]c4cccc(OC)c34)[C@@H]2C[C@@H]1/C(=C\OC)C(=O)OC				inactive
CO[C@H]1[C@H](O[C@H]2CC[C@]3(C=O)[C@H]4CC[C@]5(C)[C@@H](C6=CC(=O)OC6)CC[C@]5(O)[C@@H]4CC[C@]3(O)C2)O[C@H](C)[C@H](O)[C@@H]1OC			296 nM (active)	
